# In article PMC12214610:
# Tests used:
# 14-3-3 protein eta = 14-3-3 protein eta (UniProt Q04917)
# Actin, cytoplasmic 2 = Actin, cytoplasmic 2 (UniProt P63261)
# [1] = biological target: Rab11 family-interacting protein 1 (UniProt Q6WKZ4)
# Annexin A4 = Annexin A4 (UniProt P09525)
# [2] = biological target: Aspartate--tRNA ligase, cytoplasmic (UniProt P14868)
# [3] = biological target: Autonomous glycyl radical cofactor (UniProt P68066)
# Calreticulin = Calreticulin (UniProt P27797)
# [4] = biological target: Casein kinase II subunit alpha (UniProt P68400)
# Chaperone protein DnaK = Chaperone protein DnaK (UniProt P0A6Y8)
# [5] = biological target: Charged multivesicular body protein 2b (UniProt Q9UQN3)
# [6] = biological target: DNA-binding protein HU-beta (UniProt P0ACF4)
# [7] = biological target: Dihydrolipoyl dehydrogenase (UniProt P0A9P0)
# [8] = biological target: Pyruvate dehydrogenase E1 component (UniProt P0AFG8)
# [9] = biological target: Dihydrolipoyllysine-residue succinyltransferase component of 2-oxoglutarate dehydrogenase complex (UniProt P0AFG6)
# [10] = biological target: Endoplasmic reticulum chaperone BiP (UniProt P11021)
# [11] = biological target: Peptidyl-prolyl cis-trans isomerase B (UniProt P23284)
# [12] = biological target: Fatty acid oxidation complex subunit alpha (UniProt P21177)
# [13] = biological target: Glutamate synthase [NADPH] small chain (UniProt P09832)
# [14] = biological target: Glycine--tRNA ligase beta subunit (UniProt P00961)
# [15] = biological target: Integration host factor subunit beta (UniProt P0A6Y1)
# Myosin-9 = Myosin-9 (UniProt P35579)
# [16] = biological target: Phenylalanine--tRNA ligase alpha subunit (UniProt P08312)
# [17] = biological target: Succinate--CoA ligase [ADP-forming] subunit alpha (UniProt P0AGE9)
# Transketolase 2 = Transketolase 2 (UniProt P33570)
# [18] = biological target: Uncharacterized protein YqjD (UniProt P64581)
# [19] = biological target: Unconventional myosin-XVIIIa (UniProt Q92614)
# Chain of Calreticulin (P27797 whole entry): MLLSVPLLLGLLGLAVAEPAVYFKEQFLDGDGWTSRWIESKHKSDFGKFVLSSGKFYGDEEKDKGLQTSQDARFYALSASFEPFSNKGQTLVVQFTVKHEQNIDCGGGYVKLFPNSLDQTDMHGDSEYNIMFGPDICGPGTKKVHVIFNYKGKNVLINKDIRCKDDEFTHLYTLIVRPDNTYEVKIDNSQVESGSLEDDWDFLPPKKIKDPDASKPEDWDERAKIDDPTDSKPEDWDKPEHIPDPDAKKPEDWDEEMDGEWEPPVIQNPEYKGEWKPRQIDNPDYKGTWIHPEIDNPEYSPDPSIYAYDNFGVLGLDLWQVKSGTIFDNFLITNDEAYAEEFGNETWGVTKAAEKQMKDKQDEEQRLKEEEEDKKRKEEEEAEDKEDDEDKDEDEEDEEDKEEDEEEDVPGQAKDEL
# Chain of Protein disulfide-isomerase, P07237 (P07237 whole entry): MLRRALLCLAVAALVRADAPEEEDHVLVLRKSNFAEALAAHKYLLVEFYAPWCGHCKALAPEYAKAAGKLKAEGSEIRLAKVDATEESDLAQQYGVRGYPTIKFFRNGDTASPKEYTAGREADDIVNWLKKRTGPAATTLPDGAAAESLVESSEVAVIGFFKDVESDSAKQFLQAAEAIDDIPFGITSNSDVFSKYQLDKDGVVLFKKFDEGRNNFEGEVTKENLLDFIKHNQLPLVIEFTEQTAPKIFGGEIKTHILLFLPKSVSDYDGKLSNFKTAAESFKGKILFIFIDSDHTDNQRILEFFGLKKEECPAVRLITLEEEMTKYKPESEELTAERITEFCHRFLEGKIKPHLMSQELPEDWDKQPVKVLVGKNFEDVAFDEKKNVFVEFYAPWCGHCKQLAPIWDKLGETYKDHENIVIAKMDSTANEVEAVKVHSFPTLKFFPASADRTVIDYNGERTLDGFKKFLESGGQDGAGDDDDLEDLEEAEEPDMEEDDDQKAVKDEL
# Chain of Dihydrolipoyllysine-residue succinyltransferase component of 2-oxoglutarate dehydrogenase complex (P0AFG6 whole entry, one chain of several): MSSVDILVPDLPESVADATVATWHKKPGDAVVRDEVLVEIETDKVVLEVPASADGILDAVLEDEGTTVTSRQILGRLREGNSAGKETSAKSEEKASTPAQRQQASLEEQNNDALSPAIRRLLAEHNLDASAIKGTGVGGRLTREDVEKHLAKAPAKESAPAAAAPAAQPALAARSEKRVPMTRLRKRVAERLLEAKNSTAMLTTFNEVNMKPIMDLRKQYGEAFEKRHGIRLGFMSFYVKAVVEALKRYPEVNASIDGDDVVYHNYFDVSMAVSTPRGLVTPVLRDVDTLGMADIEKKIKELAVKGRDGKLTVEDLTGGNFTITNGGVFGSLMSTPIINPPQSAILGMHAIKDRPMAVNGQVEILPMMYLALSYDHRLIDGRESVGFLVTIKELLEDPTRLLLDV
# Chain of Pyruvate dehydrogenase E1 component (P0AFG8 whole entry): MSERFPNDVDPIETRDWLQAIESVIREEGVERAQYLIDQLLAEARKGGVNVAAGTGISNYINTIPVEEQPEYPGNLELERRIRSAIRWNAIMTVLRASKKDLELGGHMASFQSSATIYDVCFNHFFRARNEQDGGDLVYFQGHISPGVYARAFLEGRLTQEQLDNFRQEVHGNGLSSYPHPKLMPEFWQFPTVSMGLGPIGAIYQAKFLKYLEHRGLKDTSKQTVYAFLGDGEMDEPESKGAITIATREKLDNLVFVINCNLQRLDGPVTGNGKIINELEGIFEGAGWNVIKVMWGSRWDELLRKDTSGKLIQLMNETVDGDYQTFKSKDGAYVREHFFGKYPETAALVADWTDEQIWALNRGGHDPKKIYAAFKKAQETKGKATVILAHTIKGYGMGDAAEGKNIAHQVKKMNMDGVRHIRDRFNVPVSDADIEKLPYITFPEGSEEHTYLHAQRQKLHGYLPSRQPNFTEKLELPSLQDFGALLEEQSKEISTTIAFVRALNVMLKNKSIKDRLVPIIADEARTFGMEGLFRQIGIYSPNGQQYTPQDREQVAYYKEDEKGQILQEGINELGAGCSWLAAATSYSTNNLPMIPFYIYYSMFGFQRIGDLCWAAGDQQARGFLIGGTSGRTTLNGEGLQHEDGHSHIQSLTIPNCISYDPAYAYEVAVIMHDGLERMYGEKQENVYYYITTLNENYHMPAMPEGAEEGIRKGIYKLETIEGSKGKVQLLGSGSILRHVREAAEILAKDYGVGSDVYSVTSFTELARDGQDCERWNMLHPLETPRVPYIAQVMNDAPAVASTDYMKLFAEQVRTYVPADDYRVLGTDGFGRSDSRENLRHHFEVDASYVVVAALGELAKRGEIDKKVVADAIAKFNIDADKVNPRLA
# Chain of Peptidyl-prolyl cis-trans isomerase B, P23284 (P23284 whole entry): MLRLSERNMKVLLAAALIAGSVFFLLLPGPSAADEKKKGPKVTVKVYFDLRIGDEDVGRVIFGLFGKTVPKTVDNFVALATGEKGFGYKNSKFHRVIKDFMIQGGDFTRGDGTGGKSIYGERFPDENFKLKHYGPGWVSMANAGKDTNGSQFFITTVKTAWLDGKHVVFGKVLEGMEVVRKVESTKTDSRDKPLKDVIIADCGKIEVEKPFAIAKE
# Chain of Peptidyl-prolyl cis-trans isomerase B (P23284 whole entry): as above
# Chain of Annexin A4 (P09525 whole entry): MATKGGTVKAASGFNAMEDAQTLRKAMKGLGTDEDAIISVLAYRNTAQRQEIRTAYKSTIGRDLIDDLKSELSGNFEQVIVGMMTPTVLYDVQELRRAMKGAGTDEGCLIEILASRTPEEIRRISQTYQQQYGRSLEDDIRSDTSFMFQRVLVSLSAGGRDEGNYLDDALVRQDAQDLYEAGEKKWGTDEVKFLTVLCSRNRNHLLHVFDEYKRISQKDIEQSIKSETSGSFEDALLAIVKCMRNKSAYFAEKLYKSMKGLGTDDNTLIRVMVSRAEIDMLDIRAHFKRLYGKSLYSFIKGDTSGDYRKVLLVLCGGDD
# Chain of 14-3-3 protein eta (Q04917 whole entry): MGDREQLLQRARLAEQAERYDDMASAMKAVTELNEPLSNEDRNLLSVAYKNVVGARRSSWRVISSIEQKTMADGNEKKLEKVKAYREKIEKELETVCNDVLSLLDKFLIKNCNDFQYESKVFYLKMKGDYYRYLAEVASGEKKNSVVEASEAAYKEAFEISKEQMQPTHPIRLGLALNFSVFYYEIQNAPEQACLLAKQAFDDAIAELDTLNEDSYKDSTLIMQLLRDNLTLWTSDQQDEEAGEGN
# Chain of Chaperone protein DnaK (P0A6Y8 whole entry): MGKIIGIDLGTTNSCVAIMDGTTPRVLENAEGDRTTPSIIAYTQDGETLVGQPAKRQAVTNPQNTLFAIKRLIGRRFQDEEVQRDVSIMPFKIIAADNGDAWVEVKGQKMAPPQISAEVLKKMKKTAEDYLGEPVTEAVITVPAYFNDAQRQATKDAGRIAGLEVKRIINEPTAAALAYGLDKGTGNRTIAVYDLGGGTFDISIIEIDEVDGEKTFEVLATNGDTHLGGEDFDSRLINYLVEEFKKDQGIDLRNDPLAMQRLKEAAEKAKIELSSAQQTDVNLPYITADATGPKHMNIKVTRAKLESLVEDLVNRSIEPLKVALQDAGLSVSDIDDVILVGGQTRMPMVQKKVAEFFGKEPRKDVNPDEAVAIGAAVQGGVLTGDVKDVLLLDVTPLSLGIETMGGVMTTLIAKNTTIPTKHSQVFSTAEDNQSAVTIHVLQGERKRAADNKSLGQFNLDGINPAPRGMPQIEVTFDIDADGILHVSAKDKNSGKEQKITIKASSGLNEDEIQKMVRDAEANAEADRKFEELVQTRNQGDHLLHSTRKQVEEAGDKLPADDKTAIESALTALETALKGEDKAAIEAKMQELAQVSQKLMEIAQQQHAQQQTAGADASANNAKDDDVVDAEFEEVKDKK
# Chain of Aspartate--tRNA ligase, cytoplasmic (P14868 whole entry): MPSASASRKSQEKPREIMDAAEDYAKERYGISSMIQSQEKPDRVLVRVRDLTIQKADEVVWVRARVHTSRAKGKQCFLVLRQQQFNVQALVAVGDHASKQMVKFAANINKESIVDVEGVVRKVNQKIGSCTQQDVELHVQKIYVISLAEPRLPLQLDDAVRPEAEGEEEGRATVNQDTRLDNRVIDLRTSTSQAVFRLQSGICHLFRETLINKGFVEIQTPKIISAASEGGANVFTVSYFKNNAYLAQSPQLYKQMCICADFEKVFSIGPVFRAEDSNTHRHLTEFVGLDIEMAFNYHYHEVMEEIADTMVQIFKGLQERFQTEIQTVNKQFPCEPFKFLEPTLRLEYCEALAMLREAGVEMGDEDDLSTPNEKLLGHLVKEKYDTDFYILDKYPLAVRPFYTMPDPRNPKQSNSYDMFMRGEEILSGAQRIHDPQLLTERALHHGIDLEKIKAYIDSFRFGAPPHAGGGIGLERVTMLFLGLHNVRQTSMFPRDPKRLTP
# Chain of Casein kinase II subunit beta, P67870 (P67870 whole entry): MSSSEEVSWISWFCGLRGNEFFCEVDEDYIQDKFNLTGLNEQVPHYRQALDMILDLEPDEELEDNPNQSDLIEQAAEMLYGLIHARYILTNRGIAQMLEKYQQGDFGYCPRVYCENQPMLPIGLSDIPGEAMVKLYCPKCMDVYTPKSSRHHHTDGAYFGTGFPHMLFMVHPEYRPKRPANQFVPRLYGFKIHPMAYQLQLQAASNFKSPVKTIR
# Chain of Casein kinase II subunit alpha (P68400 whole entry): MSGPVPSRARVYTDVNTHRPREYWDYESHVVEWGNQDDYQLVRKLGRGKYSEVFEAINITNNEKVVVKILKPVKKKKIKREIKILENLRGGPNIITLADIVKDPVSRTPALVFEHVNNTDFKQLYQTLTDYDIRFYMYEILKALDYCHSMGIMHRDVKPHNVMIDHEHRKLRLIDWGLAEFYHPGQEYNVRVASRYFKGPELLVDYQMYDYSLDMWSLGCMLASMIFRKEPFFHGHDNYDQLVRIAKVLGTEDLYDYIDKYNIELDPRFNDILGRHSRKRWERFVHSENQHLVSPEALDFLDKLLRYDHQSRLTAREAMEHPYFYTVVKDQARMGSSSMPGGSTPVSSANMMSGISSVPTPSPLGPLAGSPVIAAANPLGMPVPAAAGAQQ
# Chain of Integration host factor subunit beta (P0A6Y1 whole entry): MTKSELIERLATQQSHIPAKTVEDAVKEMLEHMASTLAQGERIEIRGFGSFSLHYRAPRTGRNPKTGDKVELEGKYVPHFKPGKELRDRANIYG
substance,measurement,setting,value
"14-3-3 protein epsilon, P62258",listed as a hit,14-3-3 protein eta,yes
"Heat shock protein HSP 90-beta, P08238",listed as a hit,"Actin, cytoplasmic 2",yes
"Ras-related protein Rab-11B, Q15907",listed as a hit,[1],yes
"Annexin A6, P08133",listed as a hit,Annexin A4,yes
"Eukaryotic translation elongation factor 1 epsilon-1, O43324",listed as a hit,[2],yes
"Formate acetyltransferase 1, P09373",listed as a hit,[3],yes
"Protein disulfide-isomerase A4, P13667",listed as a hit,Calreticulin,yes
"Peptidyl-prolyl cis-trans isomerase B, P23284",listed as a hit,Calreticulin,yes
"Casein kinase II subunit beta, P67870",listed as a hit,[4],yes
"Protein GrpE, P09372",listed as a hit,Chaperone protein DnaK,yes
"Charged multivesicular body protein 1b, Q7LBR1",listed as a hit,[5],yes
"DNA-binding protein HU-alpha, P0ACF0",listed as a hit,[6],yes
"Dihydrolipoyllysine-residue acetyltransferase component of pyruvate dehydrogenase complex, P06959",listed as a hit,[7],yes
same,listed as a hit,[8],yes
"2-oxoglutarate dehydrogenase E1 component, P0AFG3",listed as a hit,[9],yes
"Dihydrolipoyl dehydrogenase, P0A9P0",listed as a hit,[9],yes
same,listed as a hit,[8],yes
"Protein disulfide-isomerase, P07237",listed as a hit,[10],yes
same,listed as a hit,[11],yes
"3-ketoacyl-CoA thiolase FadA, P21151",listed as a hit,[12],yes
"Glutamate synthase [NADPH] large chain, P09831",listed as a hit,[13],yes
"Glycine--tRNA ligase alpha subunit, P00960",listed as a hit,[14],yes
"Integration host factor subunit alpha, P0A6X7",listed as a hit,[15],yes
"Myosin regulatory light polypeptide 9, P24844",listed as a hit,Myosin-9,yes
"Phenylalanine--tRNA ligase beta subunit, P07395",listed as a hit,[16],yes
"Succinate--CoA ligase [ADP-forming] subunit beta, P0A836",listed as a hit,[17],yes
"Transketolase 1, P27302",listed as a hit,Transketolase 2,yes
"Protein ElaB, P0AEH5",listed as a hit,[18],yes
"Myosin-9, P35579",listed as a hit,[19],yes
